Test results reported in PubChem BioAssay AID1159580 (chemical genetic matrix, 2015).
Among all 5,500 compounds or so, about 2,000 (36%) were called active. Not shown: some 18% with an inconclusive outcome. No stated cut-off is given here; in the data, active means normalized growth mostly below about 0.91 (no sharp cut-off); inconclusive means no clear call, values can overlap the other calls; inactive means mostly above about 0.92. The list shows a part of the results.

Assay: chemical genetic growth profiling, strain panel (AID 1159580);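 further: tested at 20 µM; growth read once vehicle control cultures reached saturation at 30 °C; 1 = growth at the plate median or of vehicle wells; lower values mean less growth of the strain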
Details: S. cerevisiae deletion strains, growth OD
[1] = locus YAL040C, strain CLN3, active compounds read low
[2] = locus YDR363W, strain ESC2, active compounds read low
[3] = locus YER002W, strain NOP16, active compounds read low
[4] = locus YGR229C, strain SMI1, active compounds read low
[5] = locus YNL153C, strain GIM3, active compounds read low
[6] = locus YNL175C, strain NOP13, active compounds read low
[7] = locus YNL197C, strain WHI3, active compounds read low
[8] = locus YNL224C, strain SQS1, active compounds read low
[9] = locus YOR083W, strain WHI5 (second series), active compounds read low

Measured: normalized growth

CCCCCCC/C=C\CCCCCCCCC(=O)O
inactive: [1] 1.01 | locus YCL061C, strain MRC1 (second series), active compounds read low 1.01 | [2] 1.02 | [3] 1.03 | [4] 1.01 | locus YMR307W, strain GAS1, active compounds read low 1.01 | [5] 0.946 | [6] 0.996 | [7] 1.01 | [8] 1.01 | [9] 1.01

CCCCC/C=C\C/C=C\C/C=C\C/C=C\CCCC(=O)NCC(=O)O
inactive: [1] 1.02 | locus YDR150W, strain NUM1, active compounds read low 1.03 | [2] 1.02 | [3] 1.02 | locus YGR078C, strain PAC10, active compounds read low 0.985 | [4] 0.963 | [5] 1.07 | [6] 0.941 | [7] 1.01 | [8] 0.979 | [9] 0.962
